Bioassay records: PubChem, National Center for Advancing Translational Sciences (NCATS)
RE007 growth inh: less growth of the S. pombe RE007 Vpr strain | S. pombe RE007 Vpr strain, BacTiter-Glo ATP luminescence, 24 h | Potency, µM (doses to about 92.2 µM), for inactives: at the top dose activity change, negative = less growth, most hits filed as inhibitors | 360,000 compounds, 0.21% hits; active = well fitted falling curve with a large enough effect; inconclusive = small, poorly fitted or top-dose-only effect; inactive = no such curve, though single readings can be large or run the other way; also: nearly all actives have a fitted effect of over 50% in size
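Fission yeast strain RE007, carrying one chromosomally integrated HIV-1 vpr copy, was seeded at OD 0.01 in PMG+AL medium with 23 nL pinned compound. After 24 h at 30 °C and 99% humidity, viability was read by BacTiter-Glo luminescence.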
MARV entry inh: inhibitors of Marburg virus binding or cell entry; Marburg virus pseudotyped entry inhibition, cell reporter; Potency, µM (series often up to 37.8 µM), for inactives: top-dose activity change, negative = inhibition, usual class: inhibitors; 300,000 compounds, 1.8% hits; AID 540276; calls by dose curve; tested in HEK293 cells
HCV inh: inhibitors of hepatitis C virus infection. Huh7.5.1 HCVcc-Cre infection, luciferase reporter, 44 h. Potency, µM (titrated, usually from 41.8 µM), inactives show at the highest dose activity change, negative = inhibition, actives largely listed as inhibitors. 340,000 compounds, 3.4% hits. AID 651820
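A cell-based infection assay in which seeded cells (1,000 per well) receive test compound after 4 h, are inoculated with HCVcc-Cre at approximately 0.5 moi, and are incubated 44 h before luminescence detection.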
Sm TGR inh: S. mansoni TGR enzyme inhibition; Potency, µM (highest dose often 114 µM), inactives show at the highest dose activity change, negative = inhibition, actives largely listed as inhibitors; 360,000 compounds, 3% hits; Q962Y6; AID 485364; purified TGR, DTNB reduction, TNB absorbance 405 nm; also: nearly all actives have a fitted effect of over 60% in size
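First, TGR (20 nM dispensed) and NADPH were mixed with compound. Second, a 15 min room-temperature incubation followed. Third, further NADPH and then DTNB were added to start the reaction. Finally, TNB absorbance was monitored kinetically.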
LASV entry inh: Lassa virus entry inhibition | Lassa virus pseudotype entry inhibition, cell reporter | Potency, µM (doses to about 37.9 µM), without a hit: at the top dose activity change, negative = inhibition, most hits filed as inhibitors | 300,000 compounds, 1.2% hits; calls by dose curve; tested in HEK293 cells; also: nearly all actives have a fitted effect of over 50% in size
FMDV inh: foot and mouth disease virus antiviral activity; AID 1159524; Potency, µM (doses to about 57.9 µM), for inactives: top-dose activity change, negative = inhibition, most hits filed as inhibitors; 410,000 compounds, 1.2% hits; FMDV antiviral cell-based qHTS; calls by dose curve; tested in HEK293T cells; also: read-out not given here; nearly all actives have a fitted effect of over 45% in size
Numbers without * were called inactive; ? = inconclusive; / = no result given; [ ] = another dose, or the depositor's remark. This is a sample that favours compounds with a hit; in the whole collection about 7.2% have one here. Unless noted, calls follow the shape of the dose curve; as a rule, active = well fitted curve in the direction sought with a large enough effect; inconclusive = small, poorly fitted or top-dose-only effect, or another doubt; inactive = no such curve, though single readings can be large; an effect the other way counts as inactive or inconclusive. % is scaled to controls: 0 for no effect and ±100 for the full control effect; potency is read from the fitted curve at half-maximal effect.

SMILES	RE007 growth inh	MARV entry inh	HCV inh	Sm TGR inh	LASV entry inh	FMDV inh
O=C(OCc1ccccc1)c1cc(S(=O)(=O)N2CCCCC2)ccc1N1CCOCC1	3.5%	?	?	2.5%	?	?
COCCNC(=S)N1CCc2cc(OC)c(OC)cc2C1COc1cc(C)cc(C)c1 (stereo unspecified)	-6.4%	7.94µM*	?	1.7%	-0.8%	-14.4%
CC(C)CN(Cc1c(O)ccc2ccccc12)CC(C)C	-27.0%	?	-10.4%	/	0.3%	-11.2%
Cc1ccccc1CN1CCc2nnc(C(C)NC(=O)c3cc(F)ccc3F)n2CC1 (stereo unspecified)	/	/	/	/	/	-7.8%
O=C1C=C(N2CCN(C3=CC(=O)CCC3)CC2)CCC1	-0.2%	5.3%	10.1%	20µM*	4.8%	0.0%
COCCNC(=O)c1ccc(CS(=O)(=O)c2ccc(C)cc2)o1	-10.7%	-14.3%	12.5%	35.5µM*	2.7%	-22.4%
COC(=O)NC(/C=C/c1ccco1)[C@@]1(C(=O)OC)CCCC1=O (stereo partly specified)	/	3.0%[14.2 µM]	/	/	/	/
CCOc1ccc(CN2CCCC(CO)(Cc3ccc(F)cc3)C2)cc1 (stereo unspecified)	-8.5%	7.94µM*	-8.0%	1.0%	-40.1%[46.1 µM]	1.0%
COc1ccc(NC(=O)c2ccccc2SC)cc1	-23.7%	22.0%[46.1 µM]	18.9%	/	-7.8%[46.1 µM]	20.3%
COc1ccccc1CNC(=O)CCS(=O)(=O)c1cccc2nonc12	-7.0%	9.5%	23.7%	44.7µM*	-19.3%	16.3%
O=C(c1cn(-c2ccccc2)nc1-c1ccccc1)n1nnc2ccccc21	11.0%	3.5%	5.5%	-0.3%	4.0%	?
COc1ccc(/C=N/NC(=O)CCSc2nc3ccccc3s2)cc1OC	-4.2%	-14.5%	10µM*	8.9%	-6.4%	0.0%
c1ccc(CN2CCC(Nc3nc(-c4cccnc4)nc4ccccc34)CC2)cc1	?	10µM*	?	-15.6%	?	0.0%
O=C(Nc1cccc(-c2cnc3ccccc3n2)c1)C1CC(=O)N(c2ccccc2)C1 (stereo unspecified)	-9.2%	?	12.6µM*	1.6%	?	?
Brc1ccc(-c2nc3ccccn3c2Nc2ccc3c(c2)OCCO3)o1	/	2.4%[46.1 µM]	/	-27.0%	8.4%[46.1 µM]	-25.1%
Cc1cc(C(=O)CN2C(=O)c3ccccc3S2(=O)=O)c(C)n1-c1ccccc1	-4.2%	8.91µM*	?	3.4%	1.58µM*	?
O=C(Oc1c(Cl)cc(Cl)c2cccnc12)c1cccc([N+](=O)[O-])c1	8.91µM*	?	?	?	?	?
CN(C)c1ccc(N2C(=O)CC(Sc3ccccc3C(=O)O)C2=O)cc1 (stereo unspecified)	6.31µM*	5.0%	4.8%	28.2µM*	4.8%	-20.7%
Cc1ccc(S(=O)(=O)NCc2ccc(N3CCN(C(=O)OC(C)(C)C)CC3)cc2)cc1	-5.1%	-13.1%[46.1 µM]	?	-2.8%	-14.7%[46.1 µM]	28.2µM*
Cc1cc(O)c(C(=O)/C=C/c2ccccc2Br)c(=O)o1	-1.4%	13.7%[46.1 µM]	-16.2%	-31.7%	?	11.2µM*
CC(=O)OC1C(O)C2=C3C4(C)C1C(C)(C)C(=O)CC4C3(O)C(OC(C)=O)C1(CC1C)C2=O (stereo unspecified)	38.2%	/	/	/	/	22.4µM*
Cc1ccc(CNc2ncnc3onc(C)c23)cc1	/	/	/	13.9%	5.0%[46.1 µM]	?
CCCCN(C)C(=O)C1CCC(CNS(=O)(=O)c2ccc(Cl)cc2)CC1 (stereo unspecified)	/	/	/	9.8%	-23.3%[46.1 µM]	-24.9%
COc1ccc(-c2noc(-c3nnn(-c4ccc(C(C)C)cc4)c3C)n2)cc1OC	/	/	/	0.0%	24.1%[46.1 µM]	?
COc1cc(C)c(Cl)cc1S(=O)(=O)NCc1ccncc1	/	0.7%	-2.3%	1.1%	/	/
SMILES	RE007 growth inh	MARV entry inh	HCV inh	Sm TGR inh	LASV entry inh	FMDV inh
COC(=O)/C=C1/SC(=NC(=O)c2ccc(OC)cc2)NC1=O	-0.8%	/	6.9%	-12.0%	/	-9.9%
CC(C)Oc1ccccc1/C=N/NC(=O)c1ccccc1Cl	1.8%	/	-21.2%	1.7%	/	-4.7%
C/C(=N\NC(=S)NCc1ccccc1)c1ccccc1	-10.4%	?	0.3%	7.2%	?	18.0%
Cn1cnc([N+](=O)[O-])c1Sc1ncn[nH]1	/	/	6.3%	2.82µM*	/	-24.0%
c1cncc(-c2nn3c(Cn4nnc5ccccc54)nnc3s2)c1	-3.5%	3.26µM*	20.9%	10.6%	-0.2%	22.0%
CC(Oc1ccccc1)C(=O)NCC1Cc2cc(F)cc(-c3ccccn3)c2O1 (stereo unspecified)	/	/	/	/	/	-12.9%
COc1ccccc1NC(=O)CN1C(=O)CCS(=O)(=O)c2ccccc21	9.3%	2.6%	-6.3%	?	8.8%	9.7%
CCCN(Cc1cccs1)C(=O)Nc1cc(OC)ccc1OC	/	?	/	-2.0%	-0.9%[46.1 µM]	-3.1%
CCOC(=O)C1=C(CC)Nc2ccccc2N=C1NC(=O)CCNC(C)=O	31.2%	2.6%	12.8%	-5.8%	2.82µM*	-0.3%
COC(=O)C1CCN(Cc2ccc3c(c2)CN(C(=O)c2ccc4nc(C)c(C)nc4c2)CCO3)CC1	/	/	/	/	/	-1.4%
COc1cc2ccccc2cc1C(=O)Nc1nccs1	-10.5%	/	11.2µM*	-3.8%	/	8.1%
C/C(=N\NC(=O)c1cc2ccccc2cc1O)c1ccccn1	-11.9%	?	3.16µM*	-7.3%	?	?
CC1CCN(C(=O)c2cnn(-c3cccc(Cl)c3)c2C2CCN(C(=O)OC(C)(C)C)CC2)CC1	/	/	/	4.5%	?	-12.3%
O=C(O)[C@@H]1Cc2ccccc2N1	9.0%	/	1.8%	56.2µM*	/	-0.1%
Clc1ccc(OCCN2CCN(c3ncnc4sccc34)CC2)cc1	20.4%	?	0.316µM*	4.7%	?	?
CCC(CC)C(=O)N(C)c1c(C)nc2c(OCc3cc(Cl)cc(Cl)c3)cccn12	-20.4%[18.4 µM]	/	/	/	/	0.0%
Cc1ccc(OCc2nnc(SCC(=O)Nc3ccccc3C(C)C)o2)cc1	/	/	/	4.2%	10.6%[46.1 µM]	-9.5%
COc1cc(N)c(Cl)cc1C(=O)N[C@@H]1CCN(CCCOc2ccc(F)cc2)C[C@@H]1OC	/	/	/	3.5%	/	/
CS(=O)(=O)N(CC(=O)NCCc1ccccc1)c1cc(C(F)(F)F)ccc1Cl	/	-1.9%[46.1 µM]	/	6.4%	-11.3%[46.1 µM]	16.3%
O=C(CCCc1nc2ccccc2s1)Nc1nccs1	18.5%	?	-7.0%	1.3%	-2.2%	10.8%
COC(=O)c1ccc2nc(Nc3nc4ccc(F)cc4s3)sc2c1	-1.4%	0.794µM*	32.6%	-3.7%	6.31µM*	?
CN(C)S(=O)(=O)c1cccc(NC(=O)c2ccc(S(=O)(=O)N3CCCCC3)cc2)c1	-7.4%	?	?	6.1%	-3.1%	-29.1%
O=C1/C(=C/N(C(=O)c2ccco2)c2ccc(Cl)cc2)Sc2ccccc21	?	?	-7.6%	39.8µM*	?	?
COc1ccc(/C=N/n2c(SC)nnc2-c2ccccc2)c(OC)c1OC	10.5%	5.01µM*	?	-11.6%	3.55µM*	-28.7%
